# Results as given in PubChem BioAssay (NCATS).
# Where “and” joins values, the source holds several entries; their conditions need not be identical. Equal entries are not always repeated. Values without a mark were called inactive. Results filed as inconclusive are left out. Some structures have more than one record in an assay (separate samples or runs), and their calls can disagree. Calls of active or inactive are those of the source. Unless noted, the call rests on the fitted dose curve; in most records, active means well fitted inhibition curve with a large enough effect; inconclusive means small, poorly fitted or top-dose-only effect; inactive means flat fitted curve, though single readings scatter. Where a SMILES comes first, the peptide text is derived from it. Bridges are numbered along the chain shown (N, C = ends).
# Assays:
# [1] = Drug repurposing screens with cells derived from glioblastoma tumor samples (AID 1345199); settings: GBM patient neurospheres viability, ATP luminescence, 48 h; further: nearly all actives have a fitted effect of over 40% in size; further: potency means the concentration at half of the fitted maximal effect; on activity, negative = cell killing: on the % scale 0 is the no-effect control and ±100 the full control effect
# Procedure, shortened: (§1)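 Primary testing used CD133+ neurospheres from four GBM patients, seven concentrations, 48 h exposure and ATP-based viability; confirmation added three slower-growing patient lines.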
# astro = control astrocytes; assay: as above; settings: viability, ATP luminescence, 48 h; series mostly up to 45.9 µM
# Procedure, shortened: as §1
# [2] = biological target: Nuclear receptor subfamily 1 group I member 2 (Rattus norvegicus) (UniProt Q9R1A7); assay: qHTS assay for small molecule activators of the rat pregnane X receptor (rPXR) signaling pathway (AID 651751; call rule not given here; further: 0% is about no effect); settings: rPXR reporter cells, luciferase (One-Glo), 24 h
# Sequence of Nuclear receptor subfamily 1 group I member 2 (Rattus norvegicus) (Q9R1A7 whole entry, looked up): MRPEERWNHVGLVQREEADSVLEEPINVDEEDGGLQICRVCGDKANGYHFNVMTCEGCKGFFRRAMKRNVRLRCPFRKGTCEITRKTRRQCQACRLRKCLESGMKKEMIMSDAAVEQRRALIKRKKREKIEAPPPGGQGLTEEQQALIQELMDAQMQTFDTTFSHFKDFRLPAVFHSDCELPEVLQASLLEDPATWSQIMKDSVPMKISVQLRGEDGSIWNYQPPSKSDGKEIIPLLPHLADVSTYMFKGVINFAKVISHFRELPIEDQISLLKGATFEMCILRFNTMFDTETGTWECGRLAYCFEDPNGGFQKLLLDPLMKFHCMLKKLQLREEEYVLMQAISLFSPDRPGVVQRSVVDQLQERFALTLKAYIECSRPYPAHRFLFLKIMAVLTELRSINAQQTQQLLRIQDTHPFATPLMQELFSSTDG
# [3] = qHTS assay for small molecule activators of the human pregnane X receptor (PXR) signaling pathway (AID 720659; call rule not given here; further: 0% is about no effect); settings: DPX-2 HepG2 CYP3A4-luciferase, 24 h; series mostly up to 92.3 µM
# [4] = at 45.9 µM (top of the series), tumour line B
# [5] = at 45.9 µM (top of the series), tumour line D
# [6] = at 46.1 µM (top of the series), tumour line C
# [7] = at 46 µM (top of the series), tumour line A
Structure (SMILES),"activity, negative = cell killing [1, 4]","activity, negative = cell killing [1, 5]","activity, negative = cell killing [1, 6]",Potency ([1]; tumour line A),Potency (astro),"activity, negative = cell killing [1, 7] [%]",max response [2],outcome [3]
CCOC(=O)COc1ccc2c(C)c(CCN(CC)CC)c(=O)oc2c1,4.06%,5.03%,-14.9%,12.6 µM (active),inactive,–,–,–
C/C(=C(/CCO)SSCC1CCCO1)N(C=O)Cc1cnc(C)nc1N (stereo not given),-8.31% and -21.8%,-10.4% and -21.6%,-12.1% and -0.697%,25.1 µM (active),inactive,–,–,–
C[C@H]1C[C@@H]2[C@H]([C@@H](O)C[C@@]3(C)[C@H]2CC[C@]3(O)C(=O)COC(=O)CCC(=O)O)[C@@]2(C)C=CC(=O)C=C12,-16.2%,-23.4%,-3.84%,–,inactive,-16.8,–,–
CC#CCC(C)[C@H](O)/C=C/[C@@H]1[C@H]2C/C(=C/CCCC(=O)O)C[C@H]2C[C@H]1O (stereo not given in full),-8.92%,-4.73%,-5.69%,17.8 µM (active),inactive,–,–,–
O=C(O)c1cccc(/C=C2/C[C@@H]3[C@@H](/C=C/[C@@H](O)C4CCCCC4)[C@H](O)C[C@@H]3O2)c1,-4.9%,-11.8%,-8.79%,–,inactive,–,–,–
CS(=O)(=O)OCCCNCCCOS(C)(=O)=O,5.52%,-25.4%,2.38%,39.8 µM (active),inactive,–,–,–
CO/N=C(\C(=O)N[C@@H]1C(=O)N2C(C(=O)OCOC(=O)C(C)(C)C)=C(/C=C\c3scnc3C)CS[C@H]12)c1csc(N)n1,-2.3%,-0.209%,-3.78%,–,inactive,-23.3,–,–
C/C=C(/CC[C@@H](C)[C@H]1CC[C@H]2C3=CC[C@H]4[C@H](C)[C@@H](O)CC[C@]4(C)[C@H]3CC[C@]12C)C(C)C,-6.71%,-7.38%,9.21%,–,inactive,–,–,–
O=P(O)(O)OC(Cn1cncn1)(Cn1cncn1)c1ccc(F)cc1F,-3.57%,-9.38%,14%,–,inactive,–,–,–
CCCC(=O)N1CCCN(c2nc(N)c3cc(OC)c(OC)cc3n2)CC1,-1.44%,-2.77%,14.2%,17.8 µM (active),inactive,–,–,–
CCC(=O)OCC(=O)[C@@]1(OC(=O)CC)[C@H](C)C[C@H]2[C@@H]3CCC4=CC(=O)C=C[C@]4(C)[C@@]3(F)[C@@H](O)C[C@@]21C,-7.21%,-9.28%,-2.15%,17.8 µM (active),inactive,–,–,–
CCCC(=O)O[C@]1(C(=O)COC(=O)CC)[C@@H](C)C[C@H]2[C@@H]3CCC4=CC(=O)C=C[C@]4(C)[C@@]3(F)[C@@H](O)C[C@@]21C,-13%,-14.2%,9.54%,12.6 µM (active),inactive,–,–,–
O=C(CO)[C@@H](O)[C@H](O)[C@H](O)CO,-6.93%,1.86%,19%,–,inactive,-24.2,–,–
CC(=O)N[C@@H](C=O)[C@H](O)[C@H](O)[C@@H](O)CO,-7.64% and 0.13%,-11.8% and 0.539%,6.46% and 10.4%,–,inactive,1.93,–,–
CSCC[C@H](NC(=O)[C@H](Cc1ccc(OS(=O)(=O)O)cc1)NC(=O)[C@@H](N)CC(=O)O)C(=O)NCC(=O)N[C@@H](Cc1c[nH]c2ccccc12)C(=O)N[C@@H](CCSC)C(=O)N[C@@H](CC(=O)O)C(=O)N[C@@H](Cc1ccccc1)C(N)=O,-12.8% and -14.6%,-10.7% and -3.46%,9.45% and -3.35%,–,inactive,-8.64,–,–
CN(C)Cc1ccccc1,-9.24%,4.8%,-2.01%,–,inactive,-29.4,2.69%,inactive
NCCCC[C@H](NC(=O)[C@@H]1CCCN1C(=O)[C@@H]1CSSC[C@H](NC(=O)CNC(=O)CNC(=O)CN)C(=O)N[C@@H](Cc2ccc(O)cc2)C(=O)N[C@@H](Cc2ccccc2)C(=O)N[C@@H](CCC(N)=O)C(=O)N[C@@H](CC(N)=O)C(=O)N1)C(=O)NCC(N)=O (H-GGGCYFQNCPKG-NH2; disulfide 4-9),-8.67%,3.33%,22.1%,–,inactive,-28,–,–
CCCCCC(O)/C=C/C=O (stereo not given),5.27%,-8.74%,8.89%,–,inactive,-27.6,–,–
CCN1CCCC1CNC(=O)c1cc(S(=O)(=O)CC)ccc1OC (stereo not given),-1.25% and -14.5%,-0.732% and -9.3%,11.5% and 15.2%,–,inactive,-20,–,–
CCCCCCCCCC(=O)O,-8.75%,-10.5%,-4.57%,–,inactive,-20.2,-3.39% and -5.8%,inactive

Structure (SMILES),"activity, negative = cell killing [1, 4]","activity, negative = cell killing [1, 5]","activity, negative = cell killing [1, 6]",Potency ([1]; tumour line A),Potency (astro),"activity, negative = cell killing [1, 7] [%]",max response [2],outcome [3]
O=S(O)CNc1ccc(S(=O)(=O)c2ccc(NCS(=O)O)cc2)cc1,-3.7%,0.377%,-2.81%,–,inactive,-17.9,–,–
CNC[C@@H]1CC[C@@H](N)[C@@H](O[C@H]2[C@H](O)[C@@H](O[C@H]3OC[C@](C)(O)[C@H](NC)[C@H]3O)[C@H](N)C[C@@H]2N)O1,-14.4%,-20.8%,16.1%,–,inactive,–,–,–
C1CNCCN1,-11%,-24.6%,-0.46%,–,inactive,-15.8,–,–
C=C[C@]1(C)C[C@@H](OC(=O)CO)[C@]2(C)[C@H](C)CC[C@]3(CCC(=O)[C@H]32)[C@@H](C)[C@@H]1O,-6.6%,-13.7%,-2.01%,–,inactive,-29.8,–,–
NC(=O)C[C@@H](N)C(=O)O,8.61%,-4.07%,22.9%,–,inactive,26.7,–,–
C[C@H](CSC(=O)c1ccccc1)C(=O)N1C[C@@H](Sc2ccccc2)C[C@H]1C(=O)O,-6.07%,2.27%,-10.8%,–,inactive,-16.6,–,–
O=C(O)CC(O)(CC(=O)O)C(=O)O,-4.79%,-16.4%,8.12%,–,inactive,-28.2,-3.16% and 0.294% and 0.384%,inactive
CCCC(CCC)C(N)=O,1.34%,-12.3%,0.0882%,–,inactive,-16.5,–,–
CC(CN(C)C)CN1c2ccccc2S(=O)(=O)c2ccccc21 (stereo not given),-1.87%,-21.7%,14.3%,17.8 µM (active),inactive,–,–,–
CC(=O)S[C@@H]1CC2=CC(=O)CC[C@]2(C)[C@H]2CC[C@@]3(C)[C@@H](CC[C@@]34CCC(=O)O4)[C@H]12,-27.2%,-26.7%,-22.4%,10 µM (active),inactive,–,–,–
O=P(O)(O)C(Sc1ccc(Cl)cc1)P(=O)(O)O,3.66%,-1.38%,-7.59%,–,inactive,-1.1,–,–
COCC1=C(C(=O)OC(C)OC(=O)OC(C)C)N2C(=O)[C@@H](NC(=O)/C(=N\OC)c3csc(N)n3)[C@H]2SC1 (stereo not given in full),-23.6% and -15.3%,14.5% and -3.43%,0.117% and 4.67%,–,inactive,-24.7,–,–
CCCCC(=O)O,-3.62% and -8.26%,6.9% and -1.28%,-7.54% and 1.54%,–,inactive,-15.7,–,–
CCC(CN)CC(C)CCNCC(O)CNCC(C)CC(CC)CN (stereo not given),-0.989%,-7.35%,-0.671%,–,inactive,-19.2,–,–
OC(CN1CCCCC1)c1cc(-c2ccccc2)on1 (stereo not given),-15.5%,-0.851%,5.87%,–,inactive,–,–,–
O=C1O[C@H]2[C@H](O)[C@@H]1OC(O)[C@H]2O (stereo not given in full),-7.22%,-9.05%,16.3%,–,inactive,-25.4,–,–
CCCCCCCCCCCCCCCC(=O)OC/C=C(C)/C=C/C=C(C)/C=C/C1=C(C)CCCC1(C)C,-7.71%,9.03%,0.655%,20 µM (active),inactive,–,–,–
O=P(O)(O)C(O)(Cc1cnc2ccccn12)P(=O)(O)O,-3.54%,2.92%,2.63%,–,inactive,-12.2,–,–
COC1=C(C(=O)O)N2C(=O)[C@@H](NC(=O)[C@H](N)C3=CCC=CC3)[C@H]2SC1,-9.93%,-11%,6.55%,–,inactive,–,–,–
